{"source": "PubChem BioAssay AID1851", "about": "(National Center for Advancing Translational Sciences (NCATS), 2009)", "note": "Values joined by “and” are separate entries in the source; they are usually repeats but may differ in a detail not shown here. Equal entries are not always repeated. In all, about 16,000 compounds went through this assay and about 5,100 (32%) were called active. Another 25% or so got no clear call; they are omitted. The list shows a part of the results. Unmarked numbers belong to inactive results. Calls come from the whole dose curve; as a rule, active = well fitted curve in the direction sought with a large enough effect; inconclusive = small, poorly fitted or top-dose-only effect, or effect the other way; inactive = no such curve, though single readings can be large or run the other way. % is set by controls: 0 for no effect and ±100 for the full control effect."}
{"molecular_target": "Cytochrome P450 3A4 (Homo sapiens) (UniProt P08684)", "sequence (P08684 whole entry, looked up)": "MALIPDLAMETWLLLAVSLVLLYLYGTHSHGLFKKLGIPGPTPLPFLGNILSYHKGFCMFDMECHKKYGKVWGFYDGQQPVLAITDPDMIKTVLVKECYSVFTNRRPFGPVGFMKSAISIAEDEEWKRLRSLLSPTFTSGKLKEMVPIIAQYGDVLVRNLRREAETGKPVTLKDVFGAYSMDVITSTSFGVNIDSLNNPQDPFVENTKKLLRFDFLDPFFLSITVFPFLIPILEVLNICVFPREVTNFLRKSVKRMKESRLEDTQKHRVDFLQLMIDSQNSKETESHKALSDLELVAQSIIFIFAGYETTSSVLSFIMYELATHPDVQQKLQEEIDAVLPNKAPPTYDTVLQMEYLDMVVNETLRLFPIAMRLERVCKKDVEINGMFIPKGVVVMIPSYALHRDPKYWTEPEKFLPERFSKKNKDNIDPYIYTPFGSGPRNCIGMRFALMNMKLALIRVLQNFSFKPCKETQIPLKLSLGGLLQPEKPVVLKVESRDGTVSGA", "test": "Cytochrome panel assay with activity outcomes", "conditions": "recombinant CYP, pro-luciferin dealkylation, luminescence, p450-cyp3a4; series mostly up to 57.1 µM; activity, negative = inhibition: at the top concentration"}
{"smiles": "COc1cc(Br)c(C(C)NC(=O)c2cccc(Br)c2)cc1OC", "note": "(stereo not drawn)", "AC50": "0.282 µM (active)"}
{"smiles": "Cc1cccc(N2CCN(c3ccc(NC(=O)/C=C(/C(=O)O)c4ccccc4)cc3)CC2)c1", "activity, negative = inhibition": "0.321% [at 2.29 µM]"}
{"smiles": "O=c1c(-c2nc3ccccc3s2)cccn1Cc1ccccc1", "AC50": "17.8 µM (active)"}
{"smiles": "Cc1snc(SCC(=O)N/N=C(\\N)COc2cccc(C(F)(F)F)c2)c1C#N", "AC50": "3.16 µM (active)"}
{"smiles": "COc1ccc(NC(C)=O)cc1NC(=O)CN1CCN(C2c3ccccc3-c3ccccc32)CC1", "AC50": "10 µM (active)"}
{"smiles": "CC(C)(C)c1cc(C(=O)O)c(CN2CCCCC2)o1", "activity, negative = inhibition": "-12.5%"}
{"smiles": "N=c1ccn2c(n1)O[C@H]1[C@@H](OP(=O)(O)O)[C@H](CO)O[C@H]12", "activity, negative = inhibition": "-6.24% [at 11.4 µM]"}
{"smiles": "C[N+](C)(C)c1nc(N)nc2c1ncn2[C@H]1O[C@@H](CO)[C@@H](O)[C@H]1O", "activity, negative = inhibition": "16.1% [at 11.4 µM]"}
{"smiles": "COc1ccc(O[C@H]2C=C[C@@H](c3ccccc3)O[C@H]2COC(=O)CC/C(C)=N\\O[C@@H](C)c2cn([C@H]3COC[C@H]3O)nn2)cc1", "AC50": "3.98 µM (active)"}
{"smiles": "C/C(=N/O)c1ccc2cc(Br)c3ccccc3c2c1", "activity, negative = inhibition": "-23.8% [at 11.4 µM]"}
{"smiles": "O=C1OCCC1Sc1nnnn1-c1ccccc1", "note": "(stereo not drawn)", "activity, negative = inhibition": "-3.46%"}
{"smiles": "CCNc1ncc2nc(-c3ccc(Cl)cc3)c(=O)n(C[C@H]3CCCO3)c2n1", "activity, negative = inhibition": "1.12%"}
{"smiles": "CCOc1cc(/C=N/NC(=O)CN2CCCCC2)ccc1OCc1ccccc1", "activity, negative = inhibition": "-6.35% [at 2.29 µM]"}
{"smiles": "O=C(c1cccc(F)c1)N1CCC2(CCCN(Cc3nccs3)C2)CC1", "AC50": "10 µM (active)"}
{"smiles": "CCOC(=O)C1CCN(C(=O)C2CCN(c3nc4ccc(OC)cc4s3)CC2)CC1", "activity, negative = inhibition": "18.5%"}
{"smiles": "CN(NC(=O)NN)c1ncc(C(F)(F)F)cc1Cl", "AC50": "14.1 µM (active)"}
{"smiles": "CCN(CC)C(=O)c1ccc(O)c(OC)c1", "activity, negative = inhibition": "-14.6% [at 25.6 µM]"}
{"smiles": "CS(=O)(=O)Nc1cccc(-c2ccc3ncnc(Nc4ccc(F)cc4)c3c2)c1", "AC50": "7.94 µM (active)"}
{"smiles": "Cc1ccc(/C=C/c2nnc(-c3cccs3)o2)cc1", "activity, negative = inhibition": "6.75% [at 2.29 µM]"}
{"smiles": "O=C(O)CCc1ccc(-c2ccc(Cl)cc2)n1CCC(=O)O", "activity, negative = inhibition": "-1.68%"}
{"smiles": "O=C(c1cnccn1)N1CCC2(CCCN(Cc3nccs3)C2)CC1", "AC50": "12.6 µM (active)"}
{"smiles": "Cc1cc(C)c2cc(C#N)c(NCCOC(=O)c3ccccc3C)nc2c1", "AC50": "7.08 µM (active)"}
{"smiles": "COc1cc(CNC(=O)CCCC/C=C\\C(C)C)ccc1O", "AC50": "3.98 µM (active) and 7.94 µM (active)"}
{"smiles": "Cc1ccc2nc(SCc3nc4c(cnn4-c4ccccc4)c(=O)[nH]3)[nH]c2c1", "AC50": "10 µM (active)"}
{"smiles": "CC1=C(C(=O)NCCN2CCN(C)CC2)C2(CCC(C)CC2)OC1=O", "note": "(stereo not drawn)", "activity, negative = inhibition": "-24.5%"}
{"smiles": "CN1C(=O)c2ccccc2C(C(=O)O)C1c1cn(C)c2ccccc12", "note": "(stereo not drawn)", "activity, negative = inhibition": "7.7% [at 2.29 µM]"}
{"smiles": "CC(Oc1ccccc1)c1ccnn1S(=O)(=O)c1ccccc1", "note": "(stereo not drawn)", "activity, negative = inhibition": "-13.1% [at 11.4 µM]"}
{"smiles": "CC[N+](CC)(CC)CC[C@](O)(c1ccccc1)C1CCCCC1", "activity, negative = inhibition": "-16.7% [at 25.6 µM]"}
{"smiles": "COc1cc(O)oc1C=Nc1ccc(Cl)cc1", "AC50": "15.8 µM (active)"}
{"smiles": "CN1CCN(c2ccc([N+](=O)[O-])cc2S(=O)(=O)N2CCOCC2)CC1", "activity, negative = inhibition": "-14.4%"}
{"smiles": "CNc1ncnc2c1ncn2[C@@H]1O[C@@H](CO)[C@H](O)[C@@H]1O", "activity, negative = inhibition": "-11.5%"}
{"smiles": "COc1cccc(-c2cncnc2NC2CCNCC2)c1", "activity, negative = inhibition": "-17.5%"}
{"smiles": "COCCn1c(=O)c(-c2ccccc2)nc2cncnc21", "activity, negative = inhibition": "-40%"}
{"smiles": "O=C(CCCCCn1c(=O)[nH]c2ccsc2c1=O)NCc1ccc2c(c1)OCO2", "AC50": "0.631 µM (active)"}
{"smiles": "NC(=O)c1ccc(-c2nc(-c3ccc4c(c3)OCO4)c(-c3ccccn3)[nH]2)cc1", "AC50": "10 µM (active)"}
{"smiles": "Nc1nc(Br)c2c(F)cccc2c1-c1ccc(F)cc1", "AC50": "22.4 µM (active)"}
{"smiles": "Nc1ccc(-c2sc(N)nc2-c2ccccc2)cc1", "AC50": "10 µM (active)"}
{"smiles": "COc1ccccc1CNC(=O)CCCn1c(=O)c2ccccc2n(CC(=O)NC2CCCC2)c1=O", "AC50": "4.47 µM (active)"}
{"smiles": "O=S(=O)(c1ccccc1)N1CN2CN(C1)CN(S(=O)(=O)c1ccccc1)C2", "activity, negative = inhibition": "-1.65% [at 11.4 µM]"}
{"smiles": "Cc1ccc(C(=O)NCC2CCCO2)cc1N1CCCC1=O", "note": "(stereo not drawn)", "activity, negative = inhibition": "4.7%"}
{"smiles": "CO[C@@H]1COC(=O)CC=C[C@@H](C)[C@@H]2C=C[C@H](O)[C@@H](COC(=O)[C@H](C)NC(=O)CC=C[C@H]1C)O2", "activity, negative = inhibition": "-23.2% [at 11.4 µM]"}
{"smiles": "O=C(c1cc(C(F)(F)F)cc(C(F)(F)F)c1)N1CCC2(CC1)CCN(c1ncccn1)CC2", "activity, negative = inhibition": "-9.89%"}
{"smiles": "COc1ccc2c(c1)CCc1c(C(=O)N3CCCCCC3)noc1-2", "AC50": "14.1 µM (active)"}
{"smiles": "CN(C)c1ncc2nc(-c3ccc(Cl)cc3)c(=O)n(C[C@H]3CCCO3)c2n1", "activity, negative = inhibition": "-7.59%"}
{"smiles": "CC(=O)N1CCC2(CC1)CCN(c1cccc(-c3ccccc3)c1)CC2", "activity, negative = inhibition": "-17.6%"}
{"smiles": "Cc1nc2sccc2c(=O)n1-c1cccc(Cl)c1", "activity, negative = inhibition": "17.4% [at 11.4 µM]"}
{"smiles": "COc1cccc(Cn2c(=O)c(-c3cc(F)cc(F)c3)nc3cnc(N(C)C)nc32)c1", "activity, negative = inhibition": "-27.5%"}
{"smiles": "NCC(=O)Nc1ccccc1", "activity, negative = inhibition": "-12.7% [at 11.4 µM]"}
{"smiles": "CC(C)(C)NC(=O)C(=O)NNC(=O)c1ccccc1", "activity, negative = inhibition": "5.58%"}
{"smiles": "CO[C@@H]1COC(=O)C/C=C\\[C@H](C)[C@@H](NS(=O)(=O)c2ccc(C)cc2)COC(=O)C/C=C\\[C@@H]1C", "AC50": "3.98 µM (active) and 3.16 µM (active)"}
{"smiles": "NNC(=O)c1ccc[n+](CCc2ccccc2)c1", "activity, negative = inhibition": "-7.56% [at 11.4 µM]"}
{"smiles": "COc1ccccc1N1CCN(CCN(C(=O)C2CCCCC2)c2ccccn2)CC1", "AC50": "3.98 µM (active)"}
{"smiles": "CCOc1ccc(CCNC(=O)CCCN2C(=O)c3ccccc3C2=O)cc1OCC", "AC50": "7.08 µM (active)"}
{"smiles": "COc1ccc(-n2c(=O)cnc3cnc(Oc4cccc(Cl)c4)nc32)cc1", "AC50": "10 µM (active)"}
{"smiles": "CCCCOc1ccc(/C=C/C(=O)NCCc2nc3ccccc3[nH]2)cc1", "AC50": "12.6 µM (active)"}
{"smiles": "COc1ccc(C2C(C#N)=C(N)N(Nc3ccccc3)C3=C2C(=O)CC(C)(C)C3)cc1C", "note": "(stereo not drawn)", "AC50": "2 µM (active)"}
{"smiles": "COc1ccc(/C=C/c2ccncc2)cc1", "AC50": "1.58 µM (active)"}
{"smiles": "COc1ccc2[nH]cc(CCNc3nc(-c4ccccc4OC)nc4ccccc34)c2c1", "AC50": "2.51 µM (active)"}
{"smiles": "CC(=O)N1CCN(c2ccccc2NC(=O)COc2ccc(Br)cc2)CC1", "AC50": "4.47 µM (active)"}
{"smiles": "O=C(CC1CCCC1)Nc1ccc2c(c1)CCC2", "AC50": "14.1 µM (active)"}
{"smiles": "Cc1noc(C)c1-c1nccc(N2CCOCC2)n1", "activity, negative = inhibition": "-9.81%"}
{"smiles": "O=[N+]([O-])c1cccc2c(Br)[nH]nc12", "AC50": "12.6 µM (active)"}
{"smiles": "Cc1cccc(C)c1NC(=O)C(NC=O)c1ccccc1Cl", "note": "(stereo not drawn)", "AC50": "10 µM (active)"}
{"smiles": "CCC(C)NS(=O)(=O)c1ccc(NC(=O)CCC2CCCCC2)cc1", "note": "(stereo not drawn)", "activity, negative = inhibition": "14.9% [at 2.29 µM]"}
{"smiles": "O=C(CCCN1C(=O)C2C3C=CC(C3)C2C1=O)N1CCN(c2ccccc2)CC1", "note": "(stereo not drawn)", "AC50": "0.794 µM (active)"}
{"smiles": "Cc1cc2[nH]c(=O)c3ccccc3n2n1", "activity, negative = inhibition": "-11%"}
{"smiles": "C[C@@H](C(=O)NCc1ccccn1)[C@@H]1C[C@@]1(C)[C@@H](NC(=O)OCc1ccccc1)c1ccccc1", "AC50": "10 µM (active)"}
{"smiles": "COC(=O)[C@@]1(Cc2ccccc2)[C@H]2c3cc(C(=O)N4CCCC4)n(Cc4ccc(C(F)(F)F)nc4)c3C[C@H]2CN1C(=O)c1ccccc1", "AC50": "3.16 µM (active)"}
{"smiles": "COC(=O)[C@@H]1CC[C@H](C)[C@@H](c2ccc(C)cc2)N1C(=O)c1ccc(/C=N\\OC[C@@H](C)[C@H](OCc2ccccc2)C(C)C)cc1", "AC50": "3.98 µM (active)"}
{"smiles": "O=C(NCc1ccco1)c1ccccc1NS(=O)(=O)c1ccc(Br)s1", "activity, negative = inhibition": "-21% [at 2.29 µM]"}
{"smiles": "Cc1cc(C(=O)OCC(=O)NCCCN2CCCC2=O)c2ccccc2n1", "activity, negative = inhibition": "-5.65% [at 2.29 µM]"}
{"smiles": "Cc1nc2sc(C#N)c(N)c2c2c1CCCC2", "AC50": "14.1 µM (active)"}
{"smiles": "CO/N=C\\[C@@H](OC)[C@H](C)/C=C\\CC(=O)OC", "activity, negative = inhibition": "-11.6% [at 11.4 µM]"}
{"smiles": "O=c1[nH]c2cc(Cl)ccc2c(O)c1-c1cccc(Oc2ccccc2)c1", "activity, negative = inhibition": "-19.3%"}
{"smiles": "CS(=O)(=O)N1CCC2(CCN(C(=O)Nc3cccc(F)c3)CC2)CC1", "activity, negative = inhibition": "0.77%"}
{"smiles": "COc1ccc2c3c(ccc2c1)N[C@H](C(=O)O)CC3", "activity, negative = inhibition": "-10.2% [at 11.4 µM]"}
{"smiles": "CCC1CCc2c(c3ccccc3[nH]c2=O)O1", "note": "(stereo not drawn)", "activity, negative = inhibition": "-20.1% [at 2.29 µM]"}
{"smiles": "CC(=O)N(/N=C/c1cccc(C)c1)c1nc(-c2ccc(Br)cc2)cs1", "AC50": "inactive"}
{"smiles": "COc1ncc2nc(-c3cccs3)c(=O)n(CCc3ccccc3)c2n1", "AC50": "10 µM (active)"}
{"smiles": "O=C1C[C@@H](O)[C@@H](O)[C@H]2[C@@H]3C(=O)N(C4CCCCC4)C(=O)[C@@H]3CC[C@H]12", "activity, negative = inhibition": "-5.08% [at 11.4 µM] and -17.3% [at 11.4 µM] and -26.5% [at 11.4 µM]"}
{"smiles": "CNc1cc(-c2c(C)noc2C)ncn1", "activity, negative = inhibition": "-3%"}
{"smiles": "c1ccc(SC(Sc2ccccc2)c2ccc3c(c2)OCO3)cc1", "AC50": "2.51 µM (active)"}
{"smiles": "C=CC[C@@H]1C=C[C@H](Oc2ccc(C)cc2)[C@H](COC(=O)NCc2cccc3ccccc23)O1", "AC50": "3.16 µM (active)"}
{"smiles": "CC(=O)c1cccc(NS(=O)(=O)c2ccc(N/C=C\\C(=O)c3ccc(F)cc3)cc2)c1", "AC50": "0.708 µM (active)"}
{"smiles": "CCCc1nnc(SCC(=O)N2CCCCC2C)n1CC1CCCO1", "note": "(stereo not drawn)", "AC50": "12.6 µM (active)"}
{"smiles": "CCn1cnc2sc(C(=O)N3CCN(c4ccc(OC)cc4)CC3)c(C)c2c1=O", "AC50": "12.6 µM (active)"}
{"smiles": "COC(=O)CSC(C(=O)Nc1ccc(C)c(C)c1)c1ccccc1", "note": "(stereo not drawn)", "AC50": "3.98 µM (active)"}
{"smiles": "COC(=O)C1=C(C)NC(C)=C([N+](=O)[O-])[C@@H]1c1ccccc1C(F)(F)F", "AC50": "12.6 µM (active)"}
